From PubChem BioAssay AID1851 (National Center for Advancing Translational Sciences (NCATS), 2009)
Out of some 16,000 compounds screened, about 5,100 (32%) were called active. Roughly 25% stayed inconclusive and do not appear here. Some of the results follow. Unmarked numbers belong to inactive results. Calls follow the shape of the dose curve; as a rule, active = well fitted curve in the direction sought with a large enough effect; inconclusive = small, poorly fitted or top-dose-only effect, or effect the other way; inactive = no such curve, though single readings can be large or run the other way.

What follows are molecules tested against Cytochrome P450 3A4 (Homo sapiens) (UniProt P08684) (assay: Cytochrome panel assay with activity outcomes). Conditions: recombinant CYP, pro-luciferin dealkylation, luminescence, p450-cyp3a4; series mostly up to 57.1 µM; activity, negative = inhibition: at the top concentration.
Cytochrome P450 3A4 (Homo sapiens), sequence (P08684 whole entry, looked up): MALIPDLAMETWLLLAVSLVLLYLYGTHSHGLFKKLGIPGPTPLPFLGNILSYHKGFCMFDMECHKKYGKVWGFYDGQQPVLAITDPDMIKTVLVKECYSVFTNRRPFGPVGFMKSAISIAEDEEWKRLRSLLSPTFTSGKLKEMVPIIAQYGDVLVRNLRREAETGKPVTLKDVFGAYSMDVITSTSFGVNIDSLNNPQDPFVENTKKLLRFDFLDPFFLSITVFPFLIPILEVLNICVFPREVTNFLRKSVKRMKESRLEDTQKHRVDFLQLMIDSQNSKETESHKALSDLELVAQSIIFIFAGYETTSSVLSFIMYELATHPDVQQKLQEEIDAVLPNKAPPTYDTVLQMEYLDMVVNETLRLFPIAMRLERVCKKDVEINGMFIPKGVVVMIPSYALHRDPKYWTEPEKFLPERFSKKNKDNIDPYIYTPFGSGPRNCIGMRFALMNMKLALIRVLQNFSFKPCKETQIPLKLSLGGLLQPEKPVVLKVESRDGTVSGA
% is scaled to controls: 0 for no effect and ±100 for the full control effect.

Row | Structure (SMILES) | activity, negative = inhibition | AC50
1 | Cc1ccsc1/C=C1/SC(=O)N(CC(=O)N2CCOCC2)C1=O | -0.702% | 
2 | Cc1ccc(/C=N/n2c(-c3cccs3)n[nH]c2=S)cc1 |  | 11.2 µM (active)
3 | C=CCn1c(SCc2ccc3c(c2)OCO3)nc2scc(-c3ccco3)c2c1=O |  | 2.82 µM (active)
4 | NC(=O)c1csc(-c2ccc(CO)o2)n1 | -8.17% [at 11.4 µM] | 
5 | CCOc1cc(S(=O)(=O)N(Cc2ccccc2)Cc2ccccc2)c(OCC)cc1-n1cnnn1 |  | 12.6 µM (active)
6 | C[C@H](NC(=O)/C(C#N)=C/c1ccc(O)c(O)c1)c1ccccc1 |  | 3.16 µM (active)
7 | Cn1c(=O)c2[nH]c(SCc3ccccn3)nc2n(C)c1=S |  | 3.98 µM (active)
8 | CCCc1nnc(NC(=O)CN2C(=O)C3C4C=CC(C4)C3C2=O)s1 (stereo unspecified) |  | 12.6 µM (active)
9 | Cc1ccc2nc(N3CCN(S(=O)(=O)c4ccc5c(c4)OCCO5)CC3)c(C#N)cc2c1 |  | 6.31 µM (active)
10 | N#C/C(=C\c1ccc(Cl)cc1)c1nc2ncccc2[nH]1 | -7.91% [at 2.29 µM] | 
11 | COc1ccc(Nc2cc(=O)n(C3CCCCC3)c(=O)[nH]2)c(OC)c1 |  | 12.6 µM (active)
12 | COCC(=O)N1CCC2(CC1)CN(C(=O)Nc1ccc(OC)cc1)C2 | -11.2% | 
13 | CCOC(=O)CSc1nnc(NC(=O)c2cccc(S(=O)(=O)N3CCCCCC3)c2)s1 | -15.1% [at 2.29 µM] | 
14 | CC1=NN(c2ccc(F)cc2)C(=O)C1C(c1cccc(O)c1)c1c(C)[nH]n(-c2ccc(F)cc2)c1=O (stereo unspecified) | 2.16% [at 2.29 µM] | 
15 | CN1CCCN(C)C1c1cc([N+](=O)[O-])ccc1O | -5.36% [at 11.4 µM] | 
16 | COC(=O)c1c(-n2c(C)cc(C=O)c2C)sc2c1CCCC2 |  | 7.08 µM (active)
17 | C[N+](C)(C)CCN(Cc1ccc(Cl)cc1)c1ccccn1 | 15.1% | 
18 | Cc1ccc(C(=O)NC(=S)Nc2ccc3c(c2)OCCO3)c(C)c1 |  | 28.2 µM (active)
19 | Cc1ccc(S(=O)(=O)Nc2nc3ccccc3nc2N2CCc3ccccc3C2)cc1 |  | 2.82 µM (active)
20 | COc1cccc(Cn2c(=O)c(-c3cccs3)nc3cnc(N4CCNCC4)nc32)c1 |  | 15.8 µM (active)
21 | COc1ccc2c(c1)C(=O)N(c1ccccc1)C(=O)C2 |  | 2.24 µM (active)
22 | COc1cccc(Cn2c(=O)c(-c3cccs3)nc3cnc(N4CCN(C)CC4)nc32)c1 |  | 12.6 µM (active)
23 | CCn1c2ccccc2c2cc(NC(=O)C/C(C)=N/NC(=O)c3ccccc3N)ccc21 |  | 7.08 µM (active)
24 | Cc1ccc(OC(=O)c2cccc(C(=O)Oc3ccc(C)cc3)n2)cc1 | 6.37% [at 11.4 µM] | 

Row | Structure (SMILES) | activity, negative = inhibition | AC50
25 | COc1ccccc1OCCOc1ccc(/C=C2/C(=N)N3OC(C)=CC3=NC2=O)cc1OC | -12.2% | 
26 | O=c1c(CCc2ccccc2)nc2cnc(Oc3cccc(Cl)c3)nc2n1C[C@H]1CCCO1 |  | 0.501 µM (active)
27 | C/C(CCN1CCCc2nc(C)c(C)cc21)=N\O[C@@H](C)c1cn([C@H](CO)Cc2ccccc2)nn1 |  | 2 µM (active)
28 | Nc1ccc(Oc2ccc3nc(-c4ccccc4)c(-c4ccc([N+](=O)[O-])cc4)nc3c2)cc1 |  | 3.55 µM (active)
29 | CCCc1c(OCCCOc2ccc(OCC(=O)O)cc2)ccc(CC=O)c1O | -13.9% | 
30 | Cc1nn(C)cc1C(=O)NNC(=S)Nc1ccccc1 | 3.36% [at 2.29 µM] | 
31 | COc1ccc(CCNC(=O)COc2ccc(S(=O)(=O)NC3CCCCC3)cc2Cl)cc1 |  | 7.08 µM (active)
32 | O=c1ccn(-c2cccc(C(F)(F)F)c2)nc1-c1ccn(-c2ccccc2F)n1 |  | 10 µM (active)
33 | CCN(CC)N=Nc1[nH]nc2nc(C)cc(C)c12 | -15.1% [at 11.4 µM] | 
34 | N[C@@H](Cc1cc(-c2ccc(Cl)cc2Cl)cc(CP(=O)(O)O)c1O)C(=O)O | -5.32% | 
35 | COc1cccc2cc(C(=O)CC3(O)C(=O)N(Cc4ccccc4)c4ccccc43)c(=O)oc12 (stereo unspecified) |  | 7.08 µM (active)
36 | COC(=O)C(C)Sc1ccc2nnc(-c3ccc(F)cc3)n2n1 (stereo unspecified) |  | inactive
37 | CN(C)C(=O)c1ccc(-c2cncnc2NCCN2CCOCC2)cc1 |  | 15.8 µM (active)
38 | Cc1cnn(-c2cc(N/N=C/c3ccccc3F)ncn2)c1 | -16.7% [at 2.29 µM] | 
39 | COc1cc2nc(SCc3ccc(Cl)cc3Cl)n(Cc3cccs3)c(=N)c2cc1OC |  | 2 µM (active)
40 | Clc1ccc(/C=N/Nc2nnc(-c3ncc[nH]3)c3ccccc23)cc1 |  | 15.8 µM (active)
41 | N/C(=N\O)C1COc2ccccc2O1 (stereo unspecified) | -12.1% | 
42 | CCNc1ncc2nc(-c3ccc(Cl)cc3)c(=O)n(C[C@H]3CCCO3)c2n1 | 1.12% | 
43 | COc1ccc(-c2cc3ccccc3n2CC(O)CNCCO)cc1 (stereo unspecified) |  | 15.8 µM (active)
44 | COCCn1c(=O)cnc2cnc(Nc3ccccc3)nc21 | -22.2% | 
45 | CC1CCc2cc(F)ccc2N1C(=O)CSc1nnc2c(n1)[nH]c1ccc(F)cc12 (stereo unspecified) |  | 2 µM (active)
46 | CC(C)c1ccccc1-n1c(SCC(=O)N2CCN(c3ccccc3)CC2)nnc1-c1cccnc1 |  | 0.501 µM (active)
47 | COc1ccc2nc(N3CCCC(C(=O)NCCCN4CCN(C)CC4)C3)sc2c1 (stereo unspecified) | -20.9% | 
48 | CCOC(=O)C1=C(C)Nc2ncnn2C1c1cccnc1 (stereo unspecified) |  | 11.2 µM (active)

Row | Structure (SMILES) | activity, negative = inhibition | AC50
49 | O=C(Nc1cccc(C(F)(F)F)c1)C1CCCN1S(=O)(=O)c1cccc2cccnc12 (stereo unspecified) |  | 11.2 µM (active)
50 | COc1ccc2nc(SCC(=O)c3ccco3)[nH]c2c1 |  | 11.2 µM (active)
51 | CN1CCN(NC(=O)CN2C(=O)/C(=C/c3c(Cl)cccc3Cl)SC2=S)CC1 |  | 14.1 µM (active)
52 | CCOC(=O)CSC1=NC(=O)/C(=C\c2ccc(Cl)cc2)S1 | 11.4% | 
53 | C[C@@]1(CCOCc2ccccc2)NC(=O)NC1=O | -5.69% [at 11.4 µM] | 
54 | Cc1ccc(NC(=O)CSc2nnc(-c3ccncc3)o2)cc1 | -3.56% [at 2.29 µM] | 
55 | O=C(O)[C@@H]1CCCN1Cc1cc2ccccc2c2ccccc12 | -12.1% [at 11.4 µM] | 
56 | O=C(NCc1ccco1)c1nc2c(nnn2Cc2cccc(Cl)c2)c(=O)[nH]1 | 14.3% | 
57 | C[C@@H](/C=C\c1cccc(Oc2ccc(F)cc2)c1)N(O)C(N)=O |  | 1 µM (active)
58 | COc1ccc(Oc2ncc3ncc(=O)n(Cc4cccs4)c3n2)cc1 |  | 3.16 µM (active)
59 | Cc1cc(NC(=O)COC(=O)c2ccc(S(=O)(=O)N3CCCc4ccccc43)cc2)no1 |  | 0.891 µM (active)
60 | COc1ccc(/C=C/c2ccncc2)cc1 |  | 1.58 µM (active)
61 | COc1ccc(C(=O)[C@H](Br)[C@H](Br)C(=O)O)cc1 | 3.56% [at 11.4 µM] | 
62 | COC(=O)CCSc1cc([N+](=O)[O-])cc2c1c(C1OCCS1)nn2-c1ccccc1 (stereo unspecified) |  | 14.1 µM (active)
63 | CN1[C@@H](CC(=O)c2ccccc2)CCC[C@@H]1C[C@@H](O)c1ccccc1 | -4.36% | 
64 | N=C(N)SCc1cccc(-c2nc3ccccc3c(=O)o2)c1 | -20.1% [at 11.4 µM] | 
65 | CCOc1c2ccc(C(=O)NCc3ccc(OC(F)(F)F)cc3)cc2nn1C | 16.7% [at 2.29 µM] | 
66 | OCc1ccc(-c2nn(Cc3ccccc3)c3ccccc23)o1 |  | 12.6 µM (active)
67 | CC(=O)OC[C@@H]1O[C@@H](O/N=C2/C[C@@H](O)[C@@H](O)[C@@H]3[C@H]4C(=O)N(c5ccc(F)cc5F)C(=O)[C@@H]4CC[C@@H]23)[C@H](OC(C)=O)[C@H](OC(C)=O)[C@@H]1OC(C)=O | -27.1% [at 11.4 µM] | 
68 | CCOC(=O)Cn1c(CN(Cc2ccccc2)Cc2ccccc2)nc2c1c(=O)[nH]c(=O)n2C |  | 25.1 µM (active)
69 | CCOC(=O)NNC1CC(=O)N(c2ccc(OC)cc2)C1=O (stereo unspecified) | -9.66% | 
70 | O=C(c1cnccn1)N1CCC[C@@]2(CCN(Cc3cc(C(F)(F)F)cc(C(F)(F)F)c3)C2)C1 |  | 7.94 µM (active)
71 | CN(C)C(=O)c1ccc(-c2nccc(NCc3cccnc3)n2)cc1 |  | 15.8 µM (active)
72 | O[C@@H]1[C@@H](OCc2ccccc2)OC[C@H](O)[C@@H]1O | -2.87% [at 11.4 µM] | 

Row | Structure (SMILES) | activity, negative = inhibition | AC50
73 | CN(C)c1ccc(NC(=O)CSc2nc(N)c(C(=O)Nc3ccc(N(C)C)cc3)s2)cc1 |  | 4.47 µM (active)
74 | Cc1ccccc1C(C(=O)NC1CCCC1)N(C(=O)Cc1cccs1)c1ccc2c(c1)OCCO2 (stereo unspecified) |  | 1 µM (active)
75 | CC(C)[C@H](CO)Nc1nc(Nc2ccc(C(=O)O)c(Cl)c2)c2ncn(C(C)C)c2n1 | -24.8% | 
76 | CCNc1ncc2nc(CCc3ccccc3)c(=O)n(C3CC3)c2n1 |  | 15.8 µM (active)
77 | COc1ccccc1OCCCOc1ccc([N+](=O)[O-])cc1Cl |  | 14.1 µM (active)
78 | CC(C)Cn1cnc2c(SCc3ccc(Cl)cc3Cl)nc(N)nc21 |  | 3.98 µM (active)
79 | COc1ccccc1-c1nccc(NCc2cccc(C)c2)n1 |  | 6.31 µM (active)
80 | CN(C)c1ncc2nc(-c3ccc(Cl)cc3)c(=O)n(C[C@H]3CCCO3)c2n1 | -7.59% | 
81 | COc1cccc(OC)c1OCCCN1CCOCC1 | -7.58% | 
82 | Cc1ccc(NC(=O)C2CCN(S(=O)(=O)c3c(C)n[nH]c3C)CC2)nc1 | -20.6% | 
83 | CCNC(=S)NNC(=O)c1cc(C)on1 | -5.44% | 
84 | COc1cccc(Cn2nnc3c(=O)[nH]c(C4CCCN(C(=O)c5ccccc5Cl)C4)nc32)c1 (stereo unspecified) |  | 2 µM (active)
85 | CO[C@@H]1COC(=O)CCC[C@@H](C)[C@H](OC)COC(=O)[C@H](Cc2ccccc2)NC(=O)C/C=C\[C@H]1C |  | 3.98 µM (active)
86 | COc1ccc(N2C(=O)CCC(C(=O)O)C2c2ccc(F)cc2)cc1 (stereo unspecified) | 3.77% | 
87 | COc1cnc(NS(=O)(=O)c2ccc(N)cc2)nc1 | -28.2% [at 25.6 µM] | 
88 | O=c1[nH]c2cc(Cl)ccc2c(O)c1-c1cccc(Oc2ccccc2)c1 | -19.3% | 
89 | O=C(/C=C/c1cccc(Cl)c1)Nc1ccncc1 |  | 0.178 µM (active)
90 | CC(=O)Nc1cccc(NC(=O)C2CCCN2C(=O)Nc2ccccc2C)c1 (stereo unspecified) | 0.0054% [at 11.4 µM] | 
91 | O=C(O)[C@@H]1CCCN1Cc1ccc2c(c1)OCO2 | -11.9% [at 11.4 µM] | 
92 | CN(C)/C=C/C(=O)c1ccc(F)cc1 | -10.5% | 
93 | Cc1cccc(C)c1OC1(c2ccccc2)OC(=O)c2ccccc21 (stereo unspecified) |  | 8.91 µM (active)
94 | Cc1nn(C(C)C(=O)Nc2sc3c(c2C#N)CCCC3)c(C)c1[N+](=O)[O-] (stereo unspecified) |  | 15.8 µM (active)
95 | CN(C)CCCO[C@H]1[C@@H]2OC(C)(C)O[C@@H]2O[C@@H]1[C@H](O)CO | 1.58% [at 25.6 µM] | 
96 | Cn1c(SCC(=O)NC2CC2)nnc1-c1cccc(NC(=O)c2ccccc2F)c1 |  | 12.6 µM (active)
